Results with a measured potency or affinity are listed apart. Calls of active or inactive are those of the source.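 The calls were made as follows: active = CTGF level falls with dose and the fitted half-maximal dose is at most twice the top valid dose; inconclusive = flat fit with 30 to 70% drop, or a poor fit; inactive = the rest.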
assay: CTGF mRNA reduction in DLD1 cells – cell-based, DLD1 colon cancer, RT-qPCR, cherry-pick, dose response (AID 1053122); details: DLD1 CTGF mRNA (YAP1 pathway), 24 h; series mostly up to 26 µM; CTGF expression fold change (lower = inhibition): at the top concentration

CTGF expression fold change (lower = inhibition), inactive:
COc1ccccc1C#Cc1ccc([C@H]2[C@H](CO)N3CCCCN(C(=O)C4CCC4)C[C@@H]23)cc1 0.394 unspecified
CCNC(=O)c1cc2c(c(-c3cccc(-c4ccccc4F)c3)n1)[C@@H](CCO)N(C(=O)CC1CC1)C2 0.698 unspecified
C[C@@H]1CN([C@@H](C)CO)C(=O)c2cccc(NC(=O)c3nc4ccccc4s3)c2O[C@H]1CN(C)C(=O)Nc1ccc2c(c1)OCO2 0.667 unspecified
O=C(CC1CC1)N1CC(=O)N2[C@@H](CO)[C@H](c3ccc(/C=C/c4ccccc4)cc3)[C@@H]2C1 0.997 unspecified
C[C@H]1CN([C@@H](C)CO)S(=O)(=O)c2ccc(-c3cncnc3)cc2O[C@@H]1CN(C)C(=O)NC1CCCC1 0.874 unspecified
CN1C(=O)c2cc(NS(=O)(=O)c3ccccc3F)ccc2OC[C@@H]2O[C@@H](CC(=O)NC3Cc4ccccc4C3)CC[C@@H]21 1.2 unspecified
O=C(Nc1ccc2c(c1)[C@H]1C[C@@H](CC(=O)N3CCc4ccccc4C3)O[C@@H](CO)[C@H]1O2)c1ccc2c(c1)OCO2 0.505 unspecified
CCC(=O)N1C[C@H](C)[C@@H](OC)CN(C)C(=O)c2cc(NC(=O)Nc3ccc(Cl)cc3)ccc2OC[C@@H]1C 0.537 unspecified

— PubChem BioAssay AID1053122 (Broad Institute, 2014)
